Measured values from paper PMC10726135, “HNF4α isoforms regulate the circadian balance between carbohydrate and lipid metabolism in the liver”.
Whole data set: some 18,000 sequences, median “log2 normalized intensity” near 0.39, cut for the highest 2% near 6.6. What follows is part of a selection rich in the highest values, with near analogues and random picks from the rest.

Target: T1, HNF4alpha2 (COS-7 nuclear extract) (Homo sapiens, UniProt P41235 1-474)
T1 sequence: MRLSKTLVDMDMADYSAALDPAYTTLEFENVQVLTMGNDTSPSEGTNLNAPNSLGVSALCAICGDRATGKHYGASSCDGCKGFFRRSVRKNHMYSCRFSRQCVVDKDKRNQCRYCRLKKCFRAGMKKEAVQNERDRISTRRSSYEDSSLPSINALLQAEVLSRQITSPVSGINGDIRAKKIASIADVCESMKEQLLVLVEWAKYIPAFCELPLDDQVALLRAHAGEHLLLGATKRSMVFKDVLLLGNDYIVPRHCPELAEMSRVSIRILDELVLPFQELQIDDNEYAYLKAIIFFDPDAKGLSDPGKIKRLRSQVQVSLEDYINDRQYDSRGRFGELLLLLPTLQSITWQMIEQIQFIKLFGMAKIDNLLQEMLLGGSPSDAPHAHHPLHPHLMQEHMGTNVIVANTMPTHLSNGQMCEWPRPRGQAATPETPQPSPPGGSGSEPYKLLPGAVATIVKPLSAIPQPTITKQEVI
Assay: protein-binding microarray; COS-7 nuclear extract on double-stranded Agilent 4x180k PBM; binding buffer, salt, pH and temperature not given in the material; high values mean tight binding
Conditions: chain copies: 2; label: 3' end of strand 1 on the slide; dsDNA, one strand shown
In short: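 COS-7 cells were transiently transfected by CaPO4 with an expression vector for a human HNF4α isoform, and nuclear extracts were prepared from them. The extracts were applied to a custom Agilent SurePrint G3 4x180k array of double-stranded ~60-nt oligonucleotides, with ~44,000 test sequences spotted in quadruplicate. An Agilent G2565CA scanner imaged bound HNF4α at 2-µm resolution. Binding signal is the background-corrected, normalized gProcessedSignal from Agilent software.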

Row | Sequence | binding signal [log2 normalized intensity]
1 | GACTTTGGTTGGATTTCTTGGCTTCTCTTGGCCTAGGGAGATTAGAGTATCGGTCGA | 1.04
2 | GGGCTGAGGATGAGGACTTTGGTCTTATTAGCCTAGGGAGATTAGAGTATCGGTCGA | 3.74
3 | TTTTTTTTCTTAATTGCCCTTTGCCCTTTGGCCTAGGGAGATTAGAGTATCGGTCGA | 8.54
4 | AATAGTGACCTCTGCTGGCCAGTGGAAAACGCCTAGGGAGATTAGAGTATCGGTCGA | 1.08
5 | AGCAGATGGCCAGCCTTTGGACTTTGAACTGCCTAGGGAGATTAGAGTATCGGTCGA | 10.7
6 | GTGCTTGGACCTGCTCTGTTTTCTTTCGGTGCCTAGGGAGATTAGAGTATCGGTCGA | 1.49
7 | TGCACTTTGACCGCTCATTTGATCCTCACAGCCTAGGGAGATTAGAGTATCGGTCGA | 3.87
8 | ATCTTGGGTTAGGCCTTTAGAGGATTTACTGCCTAGGGAGATTAGAGTATCGGTCGA | -0.708
9 | GCCTCTTTATCTCCTCCCCTTGAGACTTTAGCCTAGGGAGATTAGAGTATCGGTCGA | 2.85
10 | AGAAGGAAAAGGCCTGACCTTTGCCCTCTGGCCTAGGGAGATTAGAGTATCGGTCGA | 10.1
11 | GGAGATAACCCATCTGGGGAAAGTGCAAGGGCCTAGGGAGATTAGAGTATCGGTCGA | -0.913
12 | TAACTCAAAATCTGCTCTGTCCTGAGATGTGCCTAGGGAGATTAGAGTATCGGTCGA | 1.06
13 | CAAAGGGTCAAGTTCAGATCCTGGCCATGCGCCTAGGGAGATTAGAGTATCGGTCGA | 0.748
14 | TTCCTGGATTGTGAAACACAGGACTTGATCGCCTAGGGAGATTAGAGTATCGGTCGA | 0.71
15 | CCTGATGACAACTGAATGTGACCTTTTGGAGCCTAGGGAGATTAGAGTATCGGTCGA | 5.25
16 | ATTGACAAAGACCAGTGCTCTTTCTTCTCTGCCTAGGGAGATTAGAGTATCGGTCGA | -0.734
17 | GCTTTTGGAAGGACTTCGAATGGTATGCTAGCCTAGGGAGATTAGAGTATCGGTCGA | 0.461
18 | TTTATCCTTTTTTGAAGGTTAAAGTCCATTGCCTAGGGAGATTAGAGTATCGGTCGA | 7
19 | AGCCACCGCGCCCCGCCCCCAGTGCACCTTGCCTAGGGAGATTAGAGTATCGGTCGA | 5.11
20 | CTATCTCAGATAGCTTTAGCCGGACTTTGTGCCTAGGGAGATTAGAGTATCGGTCGA | 5.18
21 | AAAACATATTTGCATAATGGAGCAAAGGTCGCCTAGGGAGATTAGAGTATCGGTCGA | 5.4
22 | GGACAATCATTGTGCAACCTGGACATTGGCGCCTAGGGAGATTAGAGTATCGGTCGA | 2.08

Row | Sequence | binding signal [log2 normalized intensity]
23 | TCATGGCTCACTGCACCTTGACCTCCTGGGGCCTAGGGAGATTAGAGTATCGGTCGA | 4.99
24 | TTGGGTCACAATCACAAATGCCTTCAGGGGGCCTAGGGAGATTAGAGTATCGGTCGA | 0.838
25 | GTGTGCAATTAGAGCAAAGGTTACTGCAGAGCCTAGGGAGATTAGAGTATCGGTCGA | 2.62
26 | AAGCTTCACAAAGGGCTGAGGTTAAAGTCCGCCTAGGGAGATTAGAGTATCGGTCGA | 6.22
27 | CCTCCCTCCATGCTGTAGATTGTGGAATGTGCCTAGGGAGATTAGAGTATCGGTCGA | 1.81
28 | CTTGGCTGTGCTGCCCTTTGCCCTTTGGGAGCCTAGGGAGATTAGAGTATCGGTCGA | 7.11
29 | TGCATGCAAAAAGGCTGACCTTTGACTCTCGCCTAGGGAGATTAGAGTATCGGTCGA | 7.57
30 | GTGTGACCTTTGCCTTCTTGACATCTCTCTGCCTAGGGAGATTAGAGTATCGGTCGA | 4.43
31 | ATTTTCTCATCCCAGGGATAATGATAAAGAGCCTAGGGAGATTAGAGTATCGGTCGA | -0.184
32 | GATTTCATCTAAGGACAAACTTTGTCACTGGCCTAGGGAGATTAGAGTATCGGTCGA | 1.15
33 | GAGTGACCTGGTATTGCAAGTATTTCACCCGCCTAGGGAGATTAGAGTATCGGTCGA | 1.57
34 | CTCCTGACCTTTGGACTTGATAGAGTTTAAGCCTAGGGAGATTAGAGTATCGGTCGA | 7.57
35 | CACTGGGCTGATGACCTTTGACTGAGATGGGCCTAGGGAGATTAGAGTATCGGTCGA | 5.32
36 | AAAAAATTACTGACCCTTGCACTGTAAGATGCCTAGGGAGATTAGAGTATCGGTCGA | 3.49
37 | TCATTTTACAGATAAGGAAACCAAGGTCCAGCCTAGGGAGATTAGAGTATCGGTCGA | 1.45
38 | ATTTGGACTTTTACTCTTAGAGATAATGGGGCCTAGGGAGATTAGAGTATCGGTCGA | 2.13
39 | TAACAGGATTTTTGCTGAAGACAGGCCAGGGCCTAGGGAGATTAGAGTATCGGTCGA | -0.417
40 | ACTTCAAAGGGTGTTGTGACTACCTGGTTAGCCTAGGGAGATTAGAGTATCGGTCGA | 0.524
41 | TTGCCCACATTCACACAATCAGTGTGTTGAGCCTAGGGAGATTAGAGTATCGGTCGA | -0.0239
42 | GGCACAGTAACCTGACCCCCAGTGGAATGTGCCTAGGGAGATTAGAGTATCGGTCGA | 3.32
43 | CGGGAGGCAAGATAAGGGTAATCACCCCCAGCCTAGGGAGATTAGAGTATCGGTCGA | 2.34
44 | AGGCTGAAGGGAAGCTCTGGGAGTGCCCTTGCCTAGGGAGATTAGAGTATCGGTCGA | 1.93

Row | Sequence | binding signal [log2 normalized intensity]
45 | TGGCTAAGACAGGGGCTATTTCTGACCTTTGCCTAGGGAGATTAGAGTATCGGTCGA | 6.5
46 | GCTCAGCTGGTTGCCCCTTTGACCCTCGGGGCCTAGGGAGATTAGAGTATCGGTCGA | 6.11
47 | GGCAGGGCCAGATAAAGCAGGTTGTACCTTGCCTAGGGAGATTAGAGTATCGGTCGA | 2.4
48 | AGAGTGAGCAGCACTTTTGGAGTTTGACCTGCCTAGGGAGATTAGAGTATCGGTCGA | 7.73
49 | AGACTTTTTTTTTCTTAATTGCCCTTTGCCGCCTAGGGAGATTAGAGTATCGGTCGA | 4.26
50 | TTGTTTACTCATGTGGTCCTAAGACTAACCGCCTAGGGAGATTAGAGTATCGGTCGA | -0.3
51 | TAAGATTCTGGTCAAAGGTCAATGAAGCTCGCCTAGGGAGATTAGAGTATCGGTCGA | 5.93
52 | AGCCTACCCACCCACACCTCCCCTTTGTTTGCCTAGGGAGATTAGAGTATCGGTCGA | 3.59
53 | CCTTTGGTGCCTCTTTTTTCTTGTTGACTTGCCTAGGGAGATTAGAGTATCGGTCGA | 2.44
54 | GACCTCTGCCCTTCCACCCACTTTATCTTCGCCTAGGGAGATTAGAGTATCGGTCGA | 3.26
55 | GAGGCAGCAAGGTCAAAGTGCGTCCTGTGGGCCTAGGGAGATTAGAGTATCGGTCGA | 3.92
56 | TTGAGCTGGATGACCTTTGTCCTGGCACAAGCCTAGGGAGATTAGAGTATCGGTCGA | 7.13
57 | GAGGGTGGGTTCAAAGGTCAGAAAAAGCTGGCCTAGGGAGATTAGAGTATCGGTCGA | 6.66
58 | AACGGTTCAAAGGACAGACTTTGGACCTGGGCCTAGGGAGATTAGAGTATCGGTCGA | 7.15
59 | GTTTACTCATGTGGTCCTAAGACTGACCTTGCCTAGGGAGATTAGAGTATCGGTCGA | 3.77
60 | CCTCTGCACCCCACCAAGGACTGGACCACCGCCTAGGGAGATTAGAGTATCGGTCGA | 2.34
61 | TGCCCTTTGCCTGGTGATCTTTGTTAGACCGCCTAGGGAGATTAGAGTATCGGTCGA | 2.7
62 | CCCCACCCCCACTGCCTGACCCCAAGTAATGCCTAGGGAGATTAGAGTATCGGTCGA | 6.98
63 | ATACAGAATCAATGCCTGATTCCAAAGTCCGCCTAGGGAGATTAGAGTATCGGTCGA | 5.95
64 | AAATCCCCGCCTTTGACACAGGCGACCTTCGCCTAGGGAGATTAGAGTATCGGTCGA | 3.94
65 | CCAGGGACTTTGAACACTTCTTTGTTACTTGCCTAGGGAGATTAGAGTATCGGTCGA | 2.44
66 | GGGCAAATCTGAGGTCAAAGCTGTCAGAGAGCCTAGGGAGATTAGAGTATCGGTCGA | -0.198

Row | Sequence | binding signal [log2 normalized intensity]
67 | CCTGAGAGGCCAGTTTGACCTTTGCATTCTGCCTAGGGAGATTAGAGTATCGGTCGA | 7.56
68 | GTAATGACATGCAGTATGGGGACTTTGGACGCCTAGGGAGATTAGAGTATCGGTCGA | 5.99
69 | GCCACGGTCAGCAATGTGGACTTTGTCCTGGCCTAGGGAGATTAGAGTATCGGTCGA | 9.67
70 | GCCACCCTCCTCTCTGGGTCAAAGGTCATCGCCTAGGGAGATTAGAGTATCGGTCGA | 9.58
71 | CCGCAGTGGGAGAGCAAGGGTCAAGGGTCAGCCTAGGGAGATTAGAGTATCGGTCGA | 6.65
72 | ATATCCCTGAGAGGCCAGTTTGACCTTTGCGCCTAGGGAGATTAGAGTATCGGTCGA | 8.38
73 | TATAAAGGTCAACTGCCCTCTCAAATTACAGCCTAGGGAGATTAGAGTATCGGTCGA | 1.51
74 | AGGAGATGTGGTGGACTTTAACGACCTTTGGCCTAGGGAGATTAGAGTATCGGTCGA | 4.66
75 | ATGTGGTCAAAACTTTGTTTGAGTTCCAAAGCCTAGGGAGATTAGAGTATCGGTCGA | 1.07
76 | TGAGACTTTGGACTTTTGAACTAAGGCTGGGCCTAGGGAGATTAGAGTATCGGTCGA | 4.72
77 | AGTTTGCCACGGTCAGCAATGTGGACTTTGGCCTAGGGAGATTAGAGTATCGGTCGA | 6.18
78 | CTTAAAGGCCTGTGTCGATGTTAACGCTAAGCCTAGGGAGATTAGAGTATCGGTCGA | -0.828
79 | GAGCGCTTTGAGGCCTATGGCGAAAAAGGAGCCTAGGGAGATTAGAGTATCGGTCGA | -0.829
80 | CTGACCTTTGCCCCCAGCCTCTCACAGTAGGCCTAGGGAGATTAGAGTATCGGTCGA | 6.87
81 | TCAGGAGTGATGCCAGAAGATTAGTGATGGGCCTAGGGAGATTAGAGTATCGGTCGA | -0.625
82 | CCTATATAGTTGAGATTGTAACCGTAAATGGCCTAGGGAGATTAGAGTATCGGTCGA | 1.55
83 | TTTTTGGCCTTTACCCCTTGAGTTTGAACTGCCTAGGGAGATTAGAGTATCGGTCGA | 3.59
84 | CTTCTTTGCTTAAGCATAGCAAAAGTGACCGCCTAGGGAGATTAGAGTATCGGTCGA | 2.7
85 | ATCCTTATCTTGTAGAAAAGTGCATGGATTGCCTAGGGAGATTAGAGTATCGGTCGA | 0.836
